# Screen size: about 31,000 sequences; about 1,400 (4.5%) were called active. This is one part of a sample in which actives are shown more often than they occur. Values without a mark were called inactive.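 How the source made its calls: active means median seed-adjusted z-score above 1 or below -1; inactive means the rest.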
# Assay: Novel Modifiers of Survival Motor Neuron (SMN) Protein: Gene Identification via Genome-wide siRNA Screen;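 further: luminescence tracks full-length SMN protein made from the SMN2 reporter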
# Settings: HEK293T SMN2-luciferase reporter, siRNA knockdown, 72 h; actives lie on both sides
# Procedure, shortened: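 siRNA screen, 10418 genes ×3 siRNAs; 1 pmol/well, lipid reverse transfection into HEK293T SMN2-luc reporter line. 72 h, 37 °C, 5% CO2; ONE-Glo readout. Data: neg-ctrl normalized, log10, MAD; hit = MAD >1.0 or < -1.0.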
row,Sequence,median seed-adjusted z-score
1,GGAAGGAUCAAACUACAAATT against AATF,0.182
2,GGUAAACGAGAUCAACUUUTT against DVL3,-0.57
3,CACCUCUAAUCAUCGAUGATT against UAP1,0.0411
4,GGUCUUCAGUGAACAGUUUTT against ZNF562,-0.0954
5,AGAGGAAGAUAGAUUUUCUTT against PFDN5,0.562
6,CUAUAAUUCCAGAGCAUAATT against KLF5,-0.338
7,GCGGAAAGGUGGACUUUGATT against CABP2,0.323
8,GCAAGAGAGUCUCAAAUUUTT against EVX1,1 (active)
9,GGAAGCUCCUUGUCAAGAUTT against MECP2,-0.332
10,ACUAACAUCCCAGACUUUATT against VWA1,0.289
11,GGGAAAGCUGGACUACUAATT against PIK3CB,0.0911
12,GACCGACAUUUGUGAAGAATT against ZNF547,0.099
13,AUGUGCACCUGACUACUCATT against KRT35,-0.1
14,GGUACUCGGUGGAAACCAATT against CNKSR3,0
15,CAUUCGUCGUAACUUUACATT against MIPEP,-0.169
16,CCAUGACAAUCAACGAGGATT against AMY2A,-0.266
17,GUCUGUCGCUACUACAAUATT against SLCO2B1,0.289
18,GCAUGAACAUUACGGAUAUTT against CARS,0
19,GCUCAGAUAAAGUACAGAATT against GGCX,-0.362
20,CUUCAGUUCGAAUACAUUUTT against RFC5,-0.644
21,GGAUAUCCGCCUUCACAGATT against BAG4,0.111
22,GAUAUGUAUUCAUACUAAUTT against SNX10,0.391

row,Sequence,median seed-adjusted z-score
1,GCUUUUCCAUUAUAAGGCATT against FOXE1,-0.316
2,GCUUAUAUGUUACCAUGGATT against COG4,-0.508
3,CCUCAAUACUCCGCAAAUATT against NMNAT2,-1.58 (active)
4,CGGUGACUGUGAACGGCAATT against DNAJB8,-1.09 (active)
5,GCUCCUGGAGUUAAGCUUATT against SPINK2,-0.431
6,UGGUGUCGCUGGAGAAGUATT against GPX7,-0.971
7,GAAUCAAGAAUUAAAGACATT against PIPOX,1.06 (active)
8,GAAUCGUUGUCAGAGCCUUTT against LMNB1,0.0619
9,GCAGAGCAAUGGGAGAGAATT against EPHB4,-0.143
10,GCUAUUUGGUUAUCCUUAUTT against ATP6V0A1,0.103
11,GAUUAUUGAGCAUAAGAUUTT against ZNF277,-0.0374
12,GUACUUACCUUGUGAGGCATT against VAV3,0
13,GAGUAAGUGAAAUAGAACATT against ZBTB26,0
14,CGCUGAUACUAACAAUUGATT against AOX1,-0.0717
15,CAUUGGAAUUCUUUCAAUATT against APTX,-0.131
16,GACGAAUCACUGCAGUUUATT against GOSR2,-1.25 (active)
17,CACUGACACUUACAAUGAATT against UGT3A1,0.864
18,GAGAAUAUCUGGAACCAGUTT against BDKRB1,0.448
19,GGACCUUUUUGUUAAGUCATT against RASD1,0.674
20,GCUUUGAGGAAAAUCCGAATT against SLC26A3,-0.506
21,CUAAAGAGGUCAACAUUGATT against RGS16,0
22,AGAGGUCUUCGACAAUAAATT against CD9,-1.02 (active)

row,Sequence,median seed-adjusted z-score
1,GGAACUCAUUAUACAAUGATT against CLCN3,-0.0801
2,CCACCCUACUAUGCGCACATT against GJA3,0.833
3,GCUGACUACUUGAAGUUCATT against DYRK1A,-1.3 (active)
4,GCUGUUACCUCGACGAGUATT against TSC2,1.11 (active)
5,UGAGUAUGCCUACCUCAAATT against HNF4A,-0.0274
6,GCACUGUCUUUGUAUCUGATT against SFXN2,0.365
7,AGCUCACCAGAGAAAUUUUTT against CHDH,0.0241
8,CCCAUAUGAUUACCCAUUUTT against MYH2,-0.73
9,GCCUUAAAAAGCACCAAAATT against ZNF16,0
10,GAGUGAAGUAUAAUCCAUATT against TPH1,-0.055
11,CAUUAGUACUUCGAUCUAUTT against PHCA,0.0568
12,GGGCGAGUAUGACCGAUCATT against CTRL,0.0758
13,CGGUAAUAGCAAUUCAGCATT against HEATR6,0
14,AGAUUAAGAUGUUCUACGATT against ADI1,0.0593
15,CACGGGAUAUGGAACGAAATT against CXCR7,-0.511
16,ACAUGAUCUUGGACCUGGATT against CSNK2B,-1.62 (active)
17,CCGUUGCUCUAUCUUCGUATT against SETBP1,0.0232
18,GAGACUGCACAACACGAUATT against TMEM11,-0.00121
19,GGUACCUGCUGAUUCAGAATT against SLC2A5,-0.429
20,CUGAGACCCUGUUGACUGATT against PGS1,1.36 (active)
21,GGUAAACGCAAAGCACUGATT against MAP2K4,-0.366
22,GCUGAUUUUUGCUAAUAAATT against ARL5A,0

row,Sequence,median seed-adjusted z-score
1,GAAUUACUCUGCCUCUAAATT against TAF7,-0.593
2,AAGCACAACUUGACCGUGATT against USP20,-0.369
3,GAGCGUGACUGGGUUCUAATT against DDX5,0.891
4,CUUUUGAACAGAUCGAUGATT against EXO1,0.547
5,GUCAGUUGUUAGAACAUAATT against TRIM24,-0.22
6,GUUGUGGUCUGAUCAGUUATT against TUBA1A,0.284
7,GCCUGGUACUACUAGCUUUTT against TRPC5,-1.14 (active)
8,CCAGGUCACGAGUCAAGUATT against KTI12,0.0814
9,GGAAGACAAUUGCUAAGGUTT against TRO,2.04 (active)
10,GUGUUUAAGGGCUUUUGAATT against CBR3,0.057
11,CCAAAGUGGGUGUCAACGATT against BGN,0.376
12,CUGCUGUUGUUACUACCCATT against USF1,0.16
13,GGAGUUCUGUAACUCACUUTT against SLC38A2,-1.04 (active)
14,GGUUCUUGCUUACACUCUUTT against ESSPL,0.328
15,CGACUUCUCAGAAGGCAGATT against GATA4,-0.24
16,CAGUCUACAGCUUCAACAATT against ZNF207,-3.1 (active)
17,GGAAACUCUGUUUACGUUATT against BTAF1,-1.19 (active)
18,CCGGUAUUAGAAUCAAAGATT against POLS,-0.334
19,CUUCAUAUCUCUUUACGUATT against PIGW,-0.242
20,GAAUUGGACAUUUCGGAUATT against NEK10,-0.0464
21,GACCAUUCGUACUCCUUGUTT against THAP11,-1.36 (active)
22,CUACCUCUCUUGUUUGGAATT against TRIP13,1 (active)

row,Sequence,median seed-adjusted z-score
1,GCAUGAACCAGUUAUCACATT against SCYL2,-0.0652
2,GCAUAAAACUGAAGGUGGATT against PTPRN,-0.272
3,GCAUCAACUUUGUGCAUGATT against PLTP,1.09 (active)
4,GGCCUACAACGAAAGUGAATT against CAMKK1,0
5,GUACUGUAGAGAAAGCGUATT against ZNF606,0.118
6,GCAAUGAACACCAUCCGAATT against KEAP1,0.207
7,CACCUGCGAGUGUUCCAAUTT against CSTB,1.08 (active)
8,GCUCCAGUCUCACUAAACATT against ZNF552,0.437
9,GCUGCUGAAAGAUAUGAAATT against SPCS3,0.417
10,GCAGAAAUGACACCAAUAATT against NMB,0.746
11,GCAGUUCCCUUAGAGCUAGTT against MAP4,1.67 (active)
12,CCUCUAACGUACCAUCUAATT against OLAH,-0.44
13,GACUUGAGCUAAAUGGUCATT against SIAH1,1.5 (active)
14,GCACGUUUGAGUACGAAUATT against SFPQ,-1.15 (active)
15,GGAGUUUCCCAUCAAACGATT against PADI4,0.417
16,CAGUUUAUCUCAGACAUCUTT against CD9,-1.02 (active)
17,AGAUCUUCGCAAAUACUGUTT against KRT18,0.558
18,CCACAUCUCAAGUCCACUUTT against PPP1R1A,-0.529
19,GCAUCUAAUACUUAUGGAATT against MS4A4A,0.296
20,AGAGCAUUCACAAACUGAATT against RBM8A,0
21,GGAGCAUAAAGUAGACCGATT against ABCA10,-0.104

# — PubChem BioAssay AID1347426 (Functional Genomics Laboratory (NCATS/FGL), 2020)
